High-throughput results (PubChem)
TSHR antagonist: human thyrotropin receptor antagonism; AID 504810; TSHR-expressing cells, TSH-stimulated cAMP HTRF, 2 h; hits give low values; activity change, negative = inhibition, % at 11.5 µM; 330,000 compounds, 0.2% hits;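 active = activity change below a set negative limit, meaning inhibition stronger than a set level, cut at about -70% in these data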
Target sequence (P16473 whole entry, looked up): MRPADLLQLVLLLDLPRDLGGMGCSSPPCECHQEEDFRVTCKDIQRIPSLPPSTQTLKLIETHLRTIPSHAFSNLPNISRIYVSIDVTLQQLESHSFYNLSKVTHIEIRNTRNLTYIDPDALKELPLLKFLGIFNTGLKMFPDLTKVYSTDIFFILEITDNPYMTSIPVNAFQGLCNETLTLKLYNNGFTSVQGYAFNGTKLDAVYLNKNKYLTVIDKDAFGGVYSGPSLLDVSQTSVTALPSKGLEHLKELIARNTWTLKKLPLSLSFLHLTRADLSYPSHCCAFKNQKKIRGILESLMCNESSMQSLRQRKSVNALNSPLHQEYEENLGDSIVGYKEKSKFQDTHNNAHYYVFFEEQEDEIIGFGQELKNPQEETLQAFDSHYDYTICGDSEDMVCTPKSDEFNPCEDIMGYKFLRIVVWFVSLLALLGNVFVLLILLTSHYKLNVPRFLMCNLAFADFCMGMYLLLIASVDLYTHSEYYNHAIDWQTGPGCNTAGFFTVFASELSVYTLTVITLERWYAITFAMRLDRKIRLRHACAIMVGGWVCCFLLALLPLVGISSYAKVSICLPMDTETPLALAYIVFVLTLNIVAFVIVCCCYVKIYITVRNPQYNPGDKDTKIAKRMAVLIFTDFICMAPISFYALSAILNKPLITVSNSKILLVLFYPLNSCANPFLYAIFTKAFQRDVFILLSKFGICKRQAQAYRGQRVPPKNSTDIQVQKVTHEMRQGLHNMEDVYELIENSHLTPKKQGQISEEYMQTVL
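Competitive HTRF cAMP read-out (cryptate anti-cAMP antibody, cAMP-d2; 30 min, room temperature) in freshly harvested TSHR cells. Compounds added before TSH at EC80 (4nM final), followed by 2 hours' incubation at 37 deg C.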
Akt phos inh: Akt phosphorylation inhibition; Neuro2A IGF-stimulated pAkt S473 HTRF, 20 min; hits give low values; activity change, % for hits at 50 µM; 360,000 compounds, 0.32% hits; AID 651550; in the data active = activity change below about -80%
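Neuro2A cells in DMEM with 0.5% FBS, overnight at 37 deg C, given compound at single 50 µM final, then IGF (6 nM final) for 20 min at 37 deg C. Lysed; phospho-Akt Ser473 by HTRF after 24 h, 665/615 ratio.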
TCR activator: activates T cell receptor signaling. primary human leukocytes, anti-CD3, IL-2 HTRF, 48 h. Potency, µM (top dose mostly 9.22 µM), actives largely listed as activators. 330,000 tested, under 10 active. AID 504894; active = well fitted activation curve with a large enough effect
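Human primary leukocytes + a-CD3 beads + cpd, 48 hr; IL-2 in supernatant by HTRF (ex 320nm / em 665nm). No co-stimulatory signal supplied.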
CCT chaperon mod: changes cytosolic chaperonin activity; purified chaperonin ATPase assay, HTRF ADP detection, 30 min; activity change, % (test concentration not listed), hits read low; 360,000 compounds, 0.3% hits; in the data active = activity change below about -30%
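Nucleotide hydrolysis assay: TRiC at 20–40 nM final (set by batch activity) with 10 uM ATP, 30 min at 37 °C, in presence of 76 uM compound. Detection by competitive ADP HTRF, 30 min ambient.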
Hits are given with their value; . = inactive; ? = inconclusive; / = no result shown. Most compounds without a hit are left out; they make up all but 0.74% or so of the library.

SMILES | TSHR antagonist | Akt phos inh | TCR activator | CCT chaperon mod
CCCSc1nsc(NC(=O)Nc2ccc(F)cc2F)n1 | -119 | . | / | .
CCN(C[C@H]1N[C@@](C)(C(=O)OC)[C@H]2C(=O)N(Cc3ccccc3)C(=O)[C@@H]12)C(=O)c1ccc(C)cc1 | . | . | . | .
COc1cccc(C(=O)N2CCN(C(=O)c3cccs3)CC2)c1OC | . | -111.8% | . | .
CCOC(=O)N1CCN(C(=O)CNS(=O)(=O)c2c(C)cc(C)cc2C)CC1 | . | . | . | .
CCSc1nnc(NC(=O)c2ccc(Br)s2)s1 | . | -81.3% | . | .
Cc1ccc(COC(=O)c2nn(C)c(=O)c3ccccc23)cc1 | . | . | . | .
CCOc1ccc(CCNC(=O)C2CCC(=O)N2CCc2ccccc2)cc1OCC (stereo not given) | . | -82.0% | . | .
CC(C)NC(=O)C(=O)NCCCN1CCOCC1 | . | . | . | .
CCN(c1cccc(C)c1)S(=O)(=O)c1cn(CC(=O)OC)c2ccc([N+](=O)[O-])cc12 | -130 | / | . | .
CCN(c1ccccc1)S(=O)(=O)c1ccc(C(=O)Nc2ccncc2)cc1 | . | . | . | .
Cn1c(=O)oc2cc(S(=O)(=O)CCC(=O)NCCc3ccccc3)ccc21 | . | . | . | -64.9
CSc1ccc(/C=C(\C#N)C(=O)Nc2cccc(C)c2)cc1 | . | . | . | .
O=C(COC(=O)c1ccc(Cl)nc1)c1ccc2c(c1)OCCO2 | . | . | . | .
O=C(O)c1cnc(-c2ccccc2)nc1C(F)(F)F | . | . | . | -51
N/C(Cc1ccc([N+](=O)[O-])cc1)=N\OC(=O)Cc1ccc(Cl)cc1 | -77.3 | . | . | .
O=S(=O)(NCCC1=CCCCC1)c1cccc2nsnc12 | . | . | . | .
CCCCN(Cc1ccccc1)c1ncnc2nc[nH]c12 | -70.3 | . | . | .
CC1(c2ccccc2)CC(C)(C)N(C(N)=O)c2ccccc21 (stereo not given) | . | . | / | .
N#CCC(=O)N/N=C/c1ccc(OCC(=O)Nc2ccc(F)cc2)cc1 | . | . | . | .
COc1ccc(-c2oc3ccccc3c2C(=O)OCc2ccccc2)cc1 | . | . | . | -33
CCOC(=O)Nc1nc(-c2ccccc2)c(C(=O)c2ccccc2)s1 | . | / | . | .
Cc1ccc(C)c(S(=O)(=O)N2CCCOC2CNC(=O)C(=O)NCCC2=CCCCC2)c1 (stereo not given) | ? | . | . | .
Cn1nc(C(=O)OCc2ccc(F)cc2)c2ccccc2c1=O | . | . | . | -37
O=C(C1=C(O)C(=O)N(Cc2ccco2)C1c1cccnc1)c1cc2ccccc2o1 (stereo not given) | . | -82% | . | .
COc1cccc(Cn2ncc3c4sc(Br)cc4n(C)c3c2=O)c1 | . | / | / | /
SMILES | TSHR antagonist | Akt phos inh | TCR activator | CCT chaperon mod
Cc1nc2cc(-c3ccccc3)sc2c(=O)n1N | . | . | . | -30.5
Cc1cc(C)n(C(=O)CNc2ccccc2Cl)n1 | . | -127% | . | .
CCN(CC)c1ccc(C(=O)OCC(=O)N2CCCC2)cc1 | -111.5 | . | . | .
O=C(Nc1ccnn1C1CCN(CC2CC=CCC2)CC1)c1ccccc1 (stereo not given) | . | / | . | -53.8
Cc1ccc(CCNC(=O)CCS(=O)(=O)c2ccc3c(c2)oc(=O)n3C)cc1 | . | . | . | .
COc1ccc(/C=C/c2ccncc2)cc1 | . | . | . | -52
O=C(COC(=O)C1COc2ccccc2O1)NC(=O)NC1CCCC1 (stereo not given) | . | -98% | . | .
CCCCCC(=O)Nc1cccc(C2=NOC3(C2)C[C@H](C(N)=O)N(C(=O)CC)C3)c1 (stereo not given in full) | . | . | . | .
CC1CCN(S(=O)(=O)c2ccc(Oc3ccc([N+](=O)[O-])cc3)cc2)CC1 | . | -81.4% | . | .
COc1cccc(CN2CC(C(=O)N(C)CCc3ccccc3)CCC2=O)c1 (stereo not given) | . | . | . | .
CC[C@@H](C(=O)[C@@H](C)[C@@H](O)[C@H](C)[C@@H]1O[C@@H]([C@@H](CC)C(=O)O)CC[C@@H]1C)[C@H]1O[C@]2(C=C[C@@H](O)[C@]3(CC[C@@](C)([C@H]4CC[C@](O)(CC)[C@H](C)O4)O3)O2)[C@H](C)C[C@@H]1C | / | . | . | .
CC(=O)Nc1nc(C)c(C(C)=O)s1 | . | -105.9% | . | .
CCC1(c2ccccc2)NC(=O)N(CC(=O)Nc2ccc(N3CCCC3)cc2C)C1=O (stereo not given) | . | . | . | .
CCN(CC)S(=O)(=O)c1ccc(Cl)c(C(=O)Nc2nncs2)c1 | . | -102.7% | . | .
Cn1c(=O)[nH]c(=O)c2c1nc(OC(=O)c1ccccc1)n2CC(O)COc1ccc(F)cc1 (stereo not given) | . | . | . | .
CCOC(=O)CSc1nnc(NC(=O)c2ccco2)s1 | . | . | . | .
CC(/C=C/c1cccc(Oc2ccc(F)cc2)c1)N(O)C(N)=O (stereo not given) | . | / | / | /
Cc1c(Cl)cccc1NCC(=O)Nc1ccc(Cl)cc1F | . | . | . | .
Cc1ccc(/C=N/Nc2ncc(Cl)cc2Cl)s1 | . | / | . | .
CC(=O)NCc1cc(Cl)c2cccnc2c1O | . | / | / | /
O=c1[nH]c(C2CCN(S(=O)(=O)c3cccc(Cl)c3)CC2)nc2c1nnn2Cc1ccccc1 | -103 | . | . | .
CCOC(=O)CSc1nnc([C@H](C)NC(=O)OC(C)(C)C)o1 | . | -115% | . | .
CCn1c(SCC(=O)Nc2ccc(N3CCOCC3)cc2)nnc1-c1ccco1 | . | . | . | .
Cc1cccc(C(O)C(O)c2cccc(C)n2)n1 (stereo not given) | / | . | . | -85
O=C(NCCC1=CCCCC1)C(=O)NCC1OCCCN1S(=O)(=O)c1ccccc1 (stereo not given) | -90 | . | . | .
SMILES | TSHR antagonist | Akt phos inh | TCR activator | CCT chaperon mod
O=C1OCC/C1=C\NCCCN/C=C1\CCOC1=O | / | . | / | .
CCOC(=O)CSc1nc(C)cc(C)c1C(N)=O | . | . | . | .
O=C(NCCc1ccccc1)c1ccc(NC(=O)C2CC2)cc1 | / | . | . | .
COc1ccc(C2C(C(=O)c3ccco3)=C(O)C(=O)N2CCOCCO)cc1OC (stereo not given) | . | -85.2% | . | .
COc1ccc(-n2c(=S)[nH]c3cc(C(=O)N4CCN(c5ccccc5)CC4)ccc3c2=O)c(OC)c1 | . | . | . | .
O=C(CSc1ncnc2sc3c(c12)CCCCC3)NCc1ccco1 | . | . | . | .
Cc1cc[n+](CC(=O)c2ccc3c(c2)OCCO3)cc1 | . | . | . | .
CCc1nc(C(N)=O)c2[nH]c(=O)n(-c3ccc(OC)cc3OC)c2n1 | . | / | . | .
CC(C)c1nc2sc3c(SCC(=O)NCc4ccco4)ncnc3c2c2c1CCC2 | . | -95.2% | . | .
Cn1c(=O)c2c(O)c(Cc3ccccc3)c(=O)[nH]c2n(C)c1=O | . | . | . | .
CCOC(=O)C(C(=O)OCC)N(C#N)c1nc(OC)nc(N(C)C)n1 | . | -113% | . | .
COc1ccccc1Nc1ncccc1[N+](=O)[O-] | . | . | . | -49
Cc1ccc(CN2C(=O)c3ccccc3Sc3ccc(C(=O)NCCCN4CCOCC4)cc32)cc1 | -138.0 | . | . | .
Cn1c(C(=O)NCc2cccnc2)cc2sccc21 | . | -83% | . | .
NS(=O)(=O)c1ccc(CNC(=O)c2ccc(S(=O)(=O)NCc3ccco3)cc2)cc1 | . | . | / | .
Cc1ccc(NC(=O)CN2C(=O)NC(Cc3ccccc3)C2=O)c(Br)c1 (stereo not given) | . | . | . | .
COc1ccc(CNC(=O)COC(=O)c2cccn2C)cc1 | . | . | . | .
